# Sampled rows, rich in hits. Any-hit rate of the full collection: about 3.3%.
# AmpC inh no detg: blocks E. coli AmpC beta-lactamase in detergent-free assay; AmpC nitrocefin hydrolysis, absorbance 480 nm, 0.0001% Triton; Potency, µM (series often up to 57.1 µM), without a hit: top-dose activity change, negative = inhibition, most hits filed as inhibitors; 0.52% of 330,000 active;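 further: plate controls were no compound for no effect and no enzyme for full effect; nearly all actives have a fitted effect of over 20% in size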
# Target sequence (P00811 whole entry, looked up): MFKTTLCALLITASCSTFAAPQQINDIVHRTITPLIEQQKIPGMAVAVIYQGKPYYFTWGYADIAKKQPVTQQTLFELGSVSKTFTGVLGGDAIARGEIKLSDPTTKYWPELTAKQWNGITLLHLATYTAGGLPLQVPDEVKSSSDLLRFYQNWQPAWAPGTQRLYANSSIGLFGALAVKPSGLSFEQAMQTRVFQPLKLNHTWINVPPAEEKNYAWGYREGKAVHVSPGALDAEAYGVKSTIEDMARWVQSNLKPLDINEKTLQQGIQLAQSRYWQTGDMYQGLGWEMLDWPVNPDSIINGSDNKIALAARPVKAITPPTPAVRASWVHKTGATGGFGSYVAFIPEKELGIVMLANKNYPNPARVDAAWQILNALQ
#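 AmpC (5.3 nM in the dispensed reagent) in 20 mM phosphate pH 7.0 with 0.01% (detergent screen) or 0.0001% Triton X-100 was preincubated with compounds for 15 min at room temperature. Nitrocefin was then added from an 800 uM solution, and hydrolysis was followed at 480 nm.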
# AmpC detergent: inhibitors of E. coli AmpC beta-lactamase with detergent. 0.041% of 370,000 active. AID 485294. Potency, µM (doses to about 114 µM), inactives show at the top dose activity change, negative = inhibition, actives largely listed as inhibitors. AmpC hydrolysis of nitrocefin, absorbance 480 nm, 0.01% Triton;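 further: 0% = no-compound wells and -100% = no-enzyme wells; nearly all actives have a fitted effect of over 25% in size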
#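 AmpC (5.3 nM in the dispensed reagent) in 20 mM phosphate pH 7.0 with 0.01% (detergent screen) or 0.0001% Triton X-100 was preincubated with compounds for 15 min at room temperature. Nitrocefin was then added from an 800 uM solution, and hydrolysis was followed at 480 nm.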
# Sm TGR block: inhibitors of Schistosoma mansoni thioredoxin glutathione reductase; 3% of 360,000 active; AID 485364; purified TGR, DTNB reduction, TNB absorbance 405 nm; Q962Y6; Potency, µM (titrated, usually from 114 µM), for inactives: top-dose activity change, negative = inhibition, hits mostly inhibitors; further: nearly all actives have a fitted effect of over 60% in size
#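 First, TGR (20 nM dispensed) and NADPH were mixed with compound. Second, a 15 min room-temperature incubation followed. Third, further NADPH and then DTNB were added to start the reaction. Finally, TNB absorbance was monitored kinetically.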
# An asterisk follows results filed as active; ? = inconclusive; / = no result given. The call rests on the fitted dose curve; in most records, active means well fitted curve in the direction sought with a large enough effect; inconclusive means small, poorly fitted or top-dose-only effect, or another doubt; inactive means no such curve, though single readings can be large; an effect the other way counts as inactive or inconclusive. Unless noted, on the % scale 0 is the no-effect control and ±100 the full control effect; potency means the concentration at half of the fitted maximal effect.
SMILES,AmpC inh no detg,AmpC detergent,Sm TGR block
Cc1ccc(NC(=O)c2c(C)oc3ccc(O)c(CN4CCN(Cc5ccccc5)CC4)c23)cc1,/,16.1%,47.9%
COc1cc2c(cc1OC)C(COc1ccc(F)cc1)N(C(=O)c1cccc(F)c1)CC2 (stereo not drawn),/,2.4%,11.2%
N#C/C(=C/c1ccco1)C(N)=S,-39.6%,-10.7%,-0.9%
Cc1nnsc1C(=O)NNc1ccc(C(C)C)cc1,-17.6%,4.7%,?
COc1cccc(N2CCN(C(=O)c3cccn3-c3nnc(N4CCCCC4)s3)CC2)c1,/,1.2%,6.0%
Cc1cc(-c2ccc(C)c(S(=O)(=O)Nc3ccccc3C(F)(F)F)c2)on1,/,-9.5%,-7.1%
Cc1ccccc1NC(=O)CNC(=O)Cc1cccc2ccccc12,-30.4%,-6.2%,-0.3%
CCCS(=O)(=O)c1ncc(Cl)c(C(=O)N2CCN(c3ccc(OC)cc3)CC2)n1,/,10.5%,11.2µM*
O=C(NCC1CCCO1)c1c[nH]c2ccc(S(=O)(=O)Nc3ccc(F)cc3F)cc2c1=O (stereo not drawn),/,-3.3%,-0.5%
Cc1nc2sc(C(N)=O)c(N)c2c(-c2ccc(Br)cc2)c1C(=O)Nc1ccc(Cl)cc1,/,-0.4%,1.4%
O=C(CN(Cc1ccco1)C(=O)c1ccc([N+](=O)[O-])cc1)Nc1ccccc1C(F)(F)F,-25.3%,-8.2%,20µM*
Cc1nc(Nc2ccc(Cl)cc2)cc(-c2ccccc2)n1,/,22.3%,18.0%
C=CCN1C(=O)/C(=C\c2ccc(N3CCOCC3)o2)C(=O)NC1=S,-18.0%,?,50.1µM*
CCOC(=O)c1sc(NC(=O)C2CC2)cc1C,-24.0%,-7.2%,-1.1%
CCN(c1ccccc1)S(=O)(=O)c1cc(NC(=O)Nc2ccccc2C#N)ccc1Cl,8.91µM*,?,-10.4%
O=C(OCc1cc(=O)n2nc(-c3cccs3)sc2n1)c1ccc(Cl)cc1,/,1.6%,1.5%
CCN(CC)C(=O)Cn1nnc(-c2ccc(C)o2)n1,32.4%,-13.3%,25.1µM*
COc1ccc(OC)c(C2C(C#N)=C(N)N(N(C)C)C3=C2C(=O)CCC3)c1 (stereo not drawn),-14.8%,-0.2%,-11.2%
COc1ccc(C(=O)NC(=S)Nc2ccc([N+](=O)[O-])cc2C)cc1OC,?,1.5%,3.2%
CCc1cccc(C)c1NC(=O)c1cc(S(=O)(=O)N(Cc2ccc(C(=O)OC)cc2)Cc2ccc(OC)c(OC)c2)ccc1F,/,3.7%,1.4%
CCC(C)c1ccccc1NC(=O)C(C)NCCN(C)C (stereo not drawn),-2.5%,7.9%,39.8µM*
CCOc1ccc(NC(=O)CN2CCN(CC(=O)Nc3ccc(N(CC)CC)cc3)CC2)cc1,/,21.1%,1.2%
Cc1cccc(CN2CCN(CC(=O)Nc3c(C)cccc3C)S2(=O)=O)c1,/,6.3%,-2.3%
Cc1nn(-c2ccccc2)c(-n2cccc2)c1C(=O)NCCc1ccc(Cl)cc1,/,13.9%,0.3%
CCOC(=O)N1C(=O)[C@@](c2ccc(Cl)cc2)(C(C)C)N1C(=O)OCC,43.5%,-1.4%,11.2µM*
SMILES,AmpC inh no detg,AmpC detergent,Sm TGR block
CCc1cccc(C)c1NC(=O)c1cnn(-c2ccc(OC)cc2)c1C1CCN(C(=O)OC(C)(C)C)CC1,/,19.7%,1.9%
O=C(NCc1ccc(F)cc1)c1ccc(NC(=O)N2CC3CCCN3c3ccccc32)cc1 (stereo not drawn),/,2.3%,-19.6%
CCCCSc1nc(O)c(C2OC(=O)c3c2ccc(OC)c3OC)c(=O)n1C (stereo not drawn),-8.8%,-9.1%,-16.9%
O=S(=O)(O/N=C1\CCCc2ccccc21)c1ccccc1,-7.7%,3.7%,-1.4%
COc1ccc(OC)c(CNC(=O)CCc2c(C)nc3c(c2C)c(=O)n(C)c(=O)n3C)c1,/,5.8%,-3.4%
O=c1[nH]c(=S)n(Cc2ccco2)c(O)c1C=NCc1cccs1,17.8µM*,2.3%,?
CN1CCN(C(c2ccc(Br)cc2)c2cc(Cl)c3cccnc3c2O)CC1 (stereo not drawn),-34.2%,-10.0%,0.631µM*
Cc1ccc(CCNC(=O)C2CCC(=O)N(Cc3ccccc3F)C2)o1 (stereo not drawn),35.5%,10.3%,44.7µM*
CC(C)CN1C(=O)/C(=C/c2ccco2)NC1=S,-21.3%,?,31.6µM*
COc1cccc(CN2CC(C(=O)NCCc3ccc(C)o3)CCC2=O)c1 (stereo not drawn),29.2%,2.9%,12.6µM*
Cc1ccc(C)c(Nc2nc3c(S(=O)(=O)c4ccc(Br)cc4)nnn3c3ccsc23)c1,/,19.2%,-3.6%
O=C1c2cc(Br)ccc2N(Cc2ccc(Br)cc2)S(=O)(=O)C1c1cc(Cl)c(Cl)cc1[N+](=O)[O-] (stereo not drawn),2µM*,/,/
COc1ccc(Cl)cc1NC(=O)Cn1cc(C(=O)c2ccncc2)c(=O)c2cc(C)ccc21,/,1.1%,0.2%
COc1ccc(-n2c(Cc3ccccc3)nnc2SCc2nc(-c3cccs3)no2)cc1,/,-6.8%,0.6%
COc1cccc(C(=O)N(Cc2ccc(N(C)C)cc2)Cc2ccco2)c1,/,14.0%,1.7%
COc1ccc(C(=O)c2ccc(OC)c(Br)c2)cc1Br,-20.5%,?,10µM*
Cc1ccc(/C=C/C(=O)c2ccc([N+](=O)[O-])o2)cc1,-11.5%,-10.5%,14.1µM*
O=C1COc2ccc(C(=O)COC(=O)c3ccc(Cl)cc3[N+](=O)[O-])cc2N1,-37.5%,-19.3%,-14.7%
O=C(/C=C/c1ccc(O)cc1)c1ccc(NC2=C(N3CCCCC3)C(=O)c3ccccc3C2=O)cc1,-31.6%,-12.0%,25.1µM*
COCCn1c(Cc2ccccc2)nnc1SCC(=O)Nc1oc(C)c2c(C)n[nH]c(=O)c12,-14.7%,?,50.1µM*
Cc1cccc(/C=N/NC(=O)c2ccc(Br)cc2)c1,-37.2%,-9.0%,-2.0%
CCc1nccn1CCC(=O)N1CCc2c([nH]c3ccccc23)C1CC(C)C (stereo not drawn),34.7%,3.8%,-1.7%
Cc1ccccc1-c1ccc(C(=O)NCc2ccccc2)o1,-23.1%,-0.3%,-4.0%
COCCn1c(SCC(=O)Nc2cccc(C)c2C)nc2c(oc3ccccc32)c1=O,/,22.5%,4.9%
CCOc1ccccc1NC(=O)c1ccc(C(=O)Nc2ccccc2OCC)cc1,/,9.9%,2.4%
SMILES,AmpC inh no detg,AmpC detergent,Sm TGR block
Cc1cccc(-c2nc(CS(=O)CC(=O)N3CC(C)CC(C)C3)c(C)o2)c1 (stereo not drawn),115.4%,-9.9%,35.5µM*
Cc1c(C(=O)NCCN(C)C)oc2c1-c1nn(Cc3cccc(Cl)c3)cc1CC2,/,22.1%,1.6%
CC(=O)c1cccc(NC(=O)c2cc(-c3ccc(Cl)s3)nc3ccccc23)c1,/,16.7%,-0.4%
COc1ccccc1NC(=O)C1=C(C)Nc2c(C(=O)Nc3ccc(F)cc3)cnn2C1c1ccc(Cl)cc1 (stereo not drawn),/,-0.6%,-1.4%
CC1CCCN(CCC(=O)c2ccc(Br)cc2)C1 (stereo not drawn),-23.6%,-7.1%,0.0%
CCCCCCC(=O)N(O)C1CC(=O)N(c2ccc(C)cc2)C1=O (stereo not drawn),-29.0%,?,0.562µM*
CCOc1ccccc1Nc1nc2ccccc2nc1NS(=O)(=O)c1ccc(Cl)cc1,/,-5.1%,7.0%
CCc1ccc(OCc2ccc(C(=O)O)o2)cc1,-18.4%,0.9%,35.5µM*
CCN1C(=O)C(=Cc2ccc(N3CCOCC3)o2)C(=O)N(CC)C1=S,-17.7%,-4.5%,-25.2%
Cc1cc(=O)[nH]c(N/N=C/c2ccccc2Cl)n1,-10.6%,-0.2%,6.1%
CCN(CC)CCNC(=O)C1CCN(c2cc(C)nc3c(-c4ccc(Cl)cc4)c(C)nn23)CC1,/,-3.8%,-10.3%
COc1ccc(CC(=O)n2[nH]c(=O)c3ccccc3c2=O)cc1OC,31.7%,4.8%,5.4%
